About 8,800 targets were measured; listed, in parts, are those with a hit and a random draw of the rest. About 0.5% of all pairs of compound and target were hits.

Chain of UniProt O95819 (O95819 whole entry, looked up): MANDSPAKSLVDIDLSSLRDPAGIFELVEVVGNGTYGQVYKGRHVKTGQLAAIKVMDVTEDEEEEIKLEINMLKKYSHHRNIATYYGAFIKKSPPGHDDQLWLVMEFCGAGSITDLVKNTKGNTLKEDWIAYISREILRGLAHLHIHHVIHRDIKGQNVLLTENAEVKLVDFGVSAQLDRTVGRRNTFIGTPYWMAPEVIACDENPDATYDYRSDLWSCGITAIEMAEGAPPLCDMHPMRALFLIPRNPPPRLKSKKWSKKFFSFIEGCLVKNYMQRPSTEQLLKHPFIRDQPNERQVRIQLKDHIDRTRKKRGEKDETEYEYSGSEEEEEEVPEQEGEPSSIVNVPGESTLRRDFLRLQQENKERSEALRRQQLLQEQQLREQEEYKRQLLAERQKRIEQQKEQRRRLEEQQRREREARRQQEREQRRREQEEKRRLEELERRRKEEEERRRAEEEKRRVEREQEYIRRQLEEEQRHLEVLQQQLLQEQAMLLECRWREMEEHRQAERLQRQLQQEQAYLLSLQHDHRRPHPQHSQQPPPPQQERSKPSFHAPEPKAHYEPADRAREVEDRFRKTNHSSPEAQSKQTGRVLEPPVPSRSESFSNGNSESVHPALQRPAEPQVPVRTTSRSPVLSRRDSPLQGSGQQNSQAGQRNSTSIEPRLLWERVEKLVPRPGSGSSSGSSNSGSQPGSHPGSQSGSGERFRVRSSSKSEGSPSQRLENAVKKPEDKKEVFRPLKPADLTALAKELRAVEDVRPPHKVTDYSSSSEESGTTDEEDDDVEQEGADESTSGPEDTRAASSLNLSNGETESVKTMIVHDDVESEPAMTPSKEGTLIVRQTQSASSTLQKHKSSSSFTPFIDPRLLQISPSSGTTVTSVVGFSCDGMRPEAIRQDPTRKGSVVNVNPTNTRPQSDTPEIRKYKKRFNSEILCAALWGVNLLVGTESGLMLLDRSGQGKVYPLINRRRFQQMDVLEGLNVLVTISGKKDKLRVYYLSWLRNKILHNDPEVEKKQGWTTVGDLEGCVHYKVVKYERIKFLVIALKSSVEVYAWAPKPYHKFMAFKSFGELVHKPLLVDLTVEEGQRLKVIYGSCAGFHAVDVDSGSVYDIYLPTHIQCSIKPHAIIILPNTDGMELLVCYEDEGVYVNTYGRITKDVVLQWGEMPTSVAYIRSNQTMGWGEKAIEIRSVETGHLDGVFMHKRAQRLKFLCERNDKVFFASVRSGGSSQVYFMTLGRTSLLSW
Chain of UniProt Q9BVG8 (Q9BVG8 whole entry, looked up): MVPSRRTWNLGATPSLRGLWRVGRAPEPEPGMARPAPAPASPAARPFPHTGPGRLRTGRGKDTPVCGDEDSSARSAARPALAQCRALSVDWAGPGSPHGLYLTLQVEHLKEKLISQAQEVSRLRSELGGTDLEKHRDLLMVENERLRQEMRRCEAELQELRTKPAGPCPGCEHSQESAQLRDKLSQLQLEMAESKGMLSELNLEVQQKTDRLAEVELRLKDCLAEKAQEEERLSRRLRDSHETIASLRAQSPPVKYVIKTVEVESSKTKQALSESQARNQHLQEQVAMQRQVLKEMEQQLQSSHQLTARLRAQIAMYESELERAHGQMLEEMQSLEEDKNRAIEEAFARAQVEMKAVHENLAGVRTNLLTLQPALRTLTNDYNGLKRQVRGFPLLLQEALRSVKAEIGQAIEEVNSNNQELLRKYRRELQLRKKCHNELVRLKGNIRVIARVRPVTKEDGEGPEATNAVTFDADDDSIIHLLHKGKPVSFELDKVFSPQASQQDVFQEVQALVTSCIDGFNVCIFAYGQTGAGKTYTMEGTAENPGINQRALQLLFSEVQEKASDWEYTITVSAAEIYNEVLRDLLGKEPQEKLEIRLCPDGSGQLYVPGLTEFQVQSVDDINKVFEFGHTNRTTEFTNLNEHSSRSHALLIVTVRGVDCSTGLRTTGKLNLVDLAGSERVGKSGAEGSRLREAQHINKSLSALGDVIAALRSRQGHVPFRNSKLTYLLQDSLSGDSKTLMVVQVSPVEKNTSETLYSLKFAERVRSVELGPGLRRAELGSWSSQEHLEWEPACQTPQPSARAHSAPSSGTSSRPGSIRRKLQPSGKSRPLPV
Chain of UniProt P53778 (P53778 whole entry, looked up): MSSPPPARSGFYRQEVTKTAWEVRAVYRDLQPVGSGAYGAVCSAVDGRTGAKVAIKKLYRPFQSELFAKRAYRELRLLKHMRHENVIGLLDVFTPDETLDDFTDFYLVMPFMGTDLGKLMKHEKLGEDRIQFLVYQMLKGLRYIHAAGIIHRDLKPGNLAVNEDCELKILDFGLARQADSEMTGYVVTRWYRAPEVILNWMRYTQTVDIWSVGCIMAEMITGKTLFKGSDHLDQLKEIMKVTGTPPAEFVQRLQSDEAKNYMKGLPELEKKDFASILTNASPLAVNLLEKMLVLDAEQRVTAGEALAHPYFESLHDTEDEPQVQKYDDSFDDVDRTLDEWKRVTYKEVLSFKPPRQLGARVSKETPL
Chain of UniProt Q8N5J2 (Q8N5J2 whole entry, looked up): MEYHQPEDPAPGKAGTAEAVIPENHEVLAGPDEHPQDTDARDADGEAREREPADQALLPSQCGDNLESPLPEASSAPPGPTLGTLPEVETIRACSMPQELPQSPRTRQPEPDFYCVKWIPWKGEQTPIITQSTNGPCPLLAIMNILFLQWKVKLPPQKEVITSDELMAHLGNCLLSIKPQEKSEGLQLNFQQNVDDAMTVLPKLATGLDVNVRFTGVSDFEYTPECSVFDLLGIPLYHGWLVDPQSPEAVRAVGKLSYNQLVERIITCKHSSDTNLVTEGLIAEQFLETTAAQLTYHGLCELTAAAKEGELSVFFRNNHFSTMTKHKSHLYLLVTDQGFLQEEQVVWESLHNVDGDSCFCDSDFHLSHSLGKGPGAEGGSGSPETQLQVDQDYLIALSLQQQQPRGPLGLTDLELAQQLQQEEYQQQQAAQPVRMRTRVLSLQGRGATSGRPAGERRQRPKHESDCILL
Chain of UniProt Q86Y91 (Q86Y91 whole entry, looked up): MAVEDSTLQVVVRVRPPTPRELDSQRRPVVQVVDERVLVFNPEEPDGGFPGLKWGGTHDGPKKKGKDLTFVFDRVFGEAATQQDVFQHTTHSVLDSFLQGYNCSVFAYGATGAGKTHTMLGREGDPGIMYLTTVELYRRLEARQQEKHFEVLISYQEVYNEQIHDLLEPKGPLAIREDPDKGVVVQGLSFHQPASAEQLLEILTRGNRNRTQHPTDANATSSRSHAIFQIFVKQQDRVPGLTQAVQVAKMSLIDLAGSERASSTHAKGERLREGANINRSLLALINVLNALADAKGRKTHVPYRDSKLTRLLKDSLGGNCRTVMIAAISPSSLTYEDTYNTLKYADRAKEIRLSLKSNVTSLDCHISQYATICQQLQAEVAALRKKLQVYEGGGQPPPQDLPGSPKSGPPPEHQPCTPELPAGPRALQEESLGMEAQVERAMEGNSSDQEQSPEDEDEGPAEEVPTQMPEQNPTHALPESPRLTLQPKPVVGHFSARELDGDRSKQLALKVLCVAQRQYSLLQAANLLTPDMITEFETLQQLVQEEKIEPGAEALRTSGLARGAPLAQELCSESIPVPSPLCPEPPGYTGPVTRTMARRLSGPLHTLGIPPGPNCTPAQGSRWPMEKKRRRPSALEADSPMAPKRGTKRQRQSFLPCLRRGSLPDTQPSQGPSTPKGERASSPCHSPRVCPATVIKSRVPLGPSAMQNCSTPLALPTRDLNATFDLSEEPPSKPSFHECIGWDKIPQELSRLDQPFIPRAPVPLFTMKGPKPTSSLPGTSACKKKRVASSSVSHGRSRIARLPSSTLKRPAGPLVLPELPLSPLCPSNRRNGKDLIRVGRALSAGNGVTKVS
Chain of UniProt O00522 (O00522 whole entry, looked up): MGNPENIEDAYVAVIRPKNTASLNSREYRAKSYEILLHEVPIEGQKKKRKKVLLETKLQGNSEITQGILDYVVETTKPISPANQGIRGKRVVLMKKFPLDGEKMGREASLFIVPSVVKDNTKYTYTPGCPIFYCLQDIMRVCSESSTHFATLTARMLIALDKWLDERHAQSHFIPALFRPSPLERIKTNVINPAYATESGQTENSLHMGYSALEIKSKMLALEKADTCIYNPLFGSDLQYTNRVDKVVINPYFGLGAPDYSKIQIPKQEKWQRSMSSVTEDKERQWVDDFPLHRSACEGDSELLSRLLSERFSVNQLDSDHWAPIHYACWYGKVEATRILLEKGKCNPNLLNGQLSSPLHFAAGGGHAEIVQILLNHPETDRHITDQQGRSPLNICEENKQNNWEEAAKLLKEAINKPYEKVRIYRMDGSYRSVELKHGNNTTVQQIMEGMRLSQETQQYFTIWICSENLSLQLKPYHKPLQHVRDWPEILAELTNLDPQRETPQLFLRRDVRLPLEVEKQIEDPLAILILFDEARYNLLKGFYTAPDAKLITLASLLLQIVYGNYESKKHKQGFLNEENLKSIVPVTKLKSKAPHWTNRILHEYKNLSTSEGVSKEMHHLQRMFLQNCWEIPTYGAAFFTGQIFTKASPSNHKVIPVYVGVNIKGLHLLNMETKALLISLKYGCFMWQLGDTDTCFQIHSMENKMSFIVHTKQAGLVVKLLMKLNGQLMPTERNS
Chain of UniProt P83369 (P83369 whole entry, looked up): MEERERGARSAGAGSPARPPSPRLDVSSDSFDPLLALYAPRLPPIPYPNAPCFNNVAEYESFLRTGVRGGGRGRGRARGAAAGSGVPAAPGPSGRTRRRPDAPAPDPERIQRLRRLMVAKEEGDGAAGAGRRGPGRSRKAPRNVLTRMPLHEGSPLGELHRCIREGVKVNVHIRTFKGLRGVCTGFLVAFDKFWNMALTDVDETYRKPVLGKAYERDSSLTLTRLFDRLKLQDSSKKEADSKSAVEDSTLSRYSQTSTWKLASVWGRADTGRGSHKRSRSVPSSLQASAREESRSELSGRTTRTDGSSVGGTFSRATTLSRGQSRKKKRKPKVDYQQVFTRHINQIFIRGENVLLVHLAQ
Chain of UniProt P01116 (P01116 whole entry, looked up): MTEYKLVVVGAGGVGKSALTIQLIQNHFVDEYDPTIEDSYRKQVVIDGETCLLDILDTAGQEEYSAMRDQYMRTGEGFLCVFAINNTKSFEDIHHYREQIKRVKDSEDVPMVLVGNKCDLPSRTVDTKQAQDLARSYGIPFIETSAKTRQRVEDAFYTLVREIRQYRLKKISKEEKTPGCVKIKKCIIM

Compound in one experiment: CNc1nc(-c2ccc3c(N)n[nH]c3c2)cc(N2C[C@@H](C(=O)NC3CCCCC3)CC[C@H]2C)n1
In words: log2 fold change, soluble protein after heating vs DMSO (PISA); higher = thermal stabilisation; K562 lysate, 10 uM; active = over 0.2 and 3.5 SD of the protein, either way, in both replicates (recomputed). An outline of the steps:
(§1)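 Pellets of K562 cells were dounce-homogenised in PBS pH 7.4 with 1 mM MgCl2, and the crude extract was held at 1 mg/mL protein for a 30 min treatment with 10 μM compound. Aliquots were heated for 3 min over 48°C-58°C and pooled before NP-40 was added to 0.5% at 4°C. The supernatant from 21,000xg for 90 min was quantified by TMTpro 16plex LC-MS/MS with channel sums equalised. Values are reported from duplicates as log-two fold change in thermal stability relative to solvent controls.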
In the case of LGALS3BP (UniProt Q08380), the log2 fold change is -0.571 (active).

On to MAPKAP1 (UniProt Q9BPZ7), for which the log2 fold change is 0.081 (inactive). Regarding KRIT1 (UniProt O00522), the log2 fold change is 0.102 (inactive). With KMT2B (UniProt Q9UMN6), the log2 fold change was 0.246 (inactive).

Regarding KLHL12 isoform 2 (UniProt Q53G59), the log2 fold change is -0.02 (inactive). For MEX3A (UniProt A1L020), the log2 fold change was 0.037 (inactive). Consider KIFC3 isoform 6 (UniProt Q9BVG8), for which the log2 fold change is 0.308 (inactive).

As to MAPK12 (UniProt P53778), the log2 fold change was 0.054 (inactive). For LSM11 (UniProt P83369), the log2 fold change was 0.009 (inactive).

On to MRC2 (UniProt Q9UBG0), for which the log2 fold change was 0.05 (inactive). Regarding MARCHF6 (UniProt O60337), the log2 fold change was 0.084 (inactive).

For KIF18B (UniProt Q86Y91), the log2 fold change is -0.067 (inactive).

Turning to MCUB (UniProt Q9NWR8), the log2 fold change is -0.074 (inactive).

Take MMS22L (UniProt Q6ZRQ5): the log2 fold change is -0.03 (inactive).

For the target LIMK1 (UniProt P53667), the log2 fold change is -0.085 (inactive). Turning to MCMBP isoform 2 (UniProt Q9BTE3), the log2 fold change is 0.199 (inactive). Same read-out and setting: to MAP4K4 isoform 6 (UniProt O95819) belongs -0.016 (inactive); to KRAS isoform 2 (UniProt P01116), 0.046 (inactive); to MEGF8 (UniProt Q7Z7M0), -0.051 (inactive). Regarding MAP4 isoform 5 (UniProt P27816), the log2 fold change is 0.138 (inactive).

Take MAP4K4 isoform 3 (UniProt O95819): the log2 fold change was -0.08 (inactive). Turning to MINDY1 isoform 3 (UniProt Q8N5J2), the log2 fold change is -0.054 (inactive).

MED28 (UniProt Q9H204): the log2 fold change was 0.081 (inactive). Take MME (UniProt P08473): the log2 fold change is 0.142 (inactive).

For LRRC7 (UniProt Q96NW7), the log2 fold change is 0.058 (inactive). Still for that read-out and setting: to KIF21A (UniProt H0YI78) belongs -0.01 (inactive); to METTL21A (UniProt Q8WXB1), 0 (inactive).

Compound in another experiment: COC(=O)N[C@@H](C)CNc1nccc(-c2cn(C(C)C)nc2-c2cc(Cl)cc(NS(C)(=O)=O)c2F)n1 [encorafenib]
The description is as above. The procedure, abridged: as §1
Consider LGALS3BP (UniProt Q08380), for which the log2 fold change is 0.023 (inactive). Consider MAPKAP1 (UniProt Q9BPZ7), for which the log2 fold change is -0.051 (inactive). On to LEPROT (UniProt O15243), for which the log2 fold change is -0.003 (inactive). Regarding KRIT1 (UniProt O00522), the log2 fold change was 0.118 (inactive). Take KLC1 isoform 10 (UniProt Q07866): the log2 fold change was 0.06 (inactive). The same measure, in the same setting: with LRP1 (UniProt Q07954) the figure was -0.091 (inactive); with KMT2B (UniProt Q9UMN6), 0.127 (inactive). As for KIFC3 isoform 6 (UniProt Q9BVG8), the log2 fold change is -0.053 (inactive). With MAPK12 (UniProt P53778), the log2 fold change was -0.001 (inactive).

For LSM11 (UniProt P83369), the log2 fold change is 0.082 (inactive). The same measure, in the same setting: to MRC2 (UniProt Q9UBG0) belongs 0.031 (inactive); to MARCHF6 (UniProt O60337), 0.08 (inactive).

Turning to KIF18B (UniProt Q86Y91), the log2 fold change is -0.159 (inactive).

LRRC9 (UniProt Q6ZRR7): the log2 fold change is -0.022 (inactive). Still for that read-out and setting: with MMS22L (UniProt Q6ZRQ5) the figure was -0.007 (inactive); with LIMK1 (UniProt P53667), 0.489 (active).

Take MCMBP isoform 2 (UniProt Q9BTE3): the log2 fold change is -0.015 (inactive). Take MAP4K4 isoform 6 (UniProt O95819): the log2 fold change was 0.207 (inactive).

Consider KRAS isoform 2 (UniProt P01116), for which the log2 fold change was -0.109 (inactive). Still for that read-out and setting: with MEGF8 (UniProt Q7Z7M0) the figure was -0.01 (inactive). For the target LY6E (UniProt Q16553), the log2 fold change was 0.03 (inactive). Turning to MAP4 isoform 5 (UniProt P27816), the log2 fold change is -0.051 (inactive).

As for MAP4K4 isoform 3 (UniProt O95819), the log2 fold change was -0.075 (inactive).

With MINDY1 isoform 3 (UniProt Q8N5J2), the log2 fold change was 0.03 (inactive). Consider LRRC7 (UniProt Q96NW7), for which the log2 fold change is -0.103 (inactive). In the case of MAPK7 (UniProt Q13164), the log2 fold change is -0.03 (inactive). Still for that read-out and setting: with MAP3K6 (UniProt O95382) the figure was 0.167 (inactive).

The record behind these values is the supplement of paper PMC10849652.
